Laboratory results published in PubChem BioAssay (NCI).
Where “and” joins values, the source holds several entries; their conditions need not be identical. Identical values can stand only once. This is part of a sample that, as a whole, favours compounds with a hit. Of some 79,000 tested, about 15% had one in any assay. No stated cut-off is given here; in the data, active means growth inhibition above about 70%; inactive means the rest.

How the values were obtained:
[1] = NCI Yeast Anticancer Drug Screen. Data for the rad50 strain (AID 155);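 further: 0% = growth of vehicle-only cultures of the same strain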; details: S. cerevisiae rad50 strain growth inhibition; at 50.0 µM; active compounds read high
Method in brief: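 Growth of the mutant yeast was measured after compound exposure and referenced to vehicle-treated cultures.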

[2] = NCI Yeast Anticancer Drug Screen. Data for the mec2-1 strain (AID 157); details: S. cerevisiae mec2-1 strain, at 50.0 µM, active compounds read high
Method in brief: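 Compounds were applied to mec2-1 yeast cells. Their growth was then compared with that of vehicle-treated cultures to give growth inhibition.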

[3] = NCI Yeast Anticancer Drug Screen. Data for the sgs1 mgt1 strain (AID 161);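 further: 0% = growth of cultures given vehicle only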; details: S. cerevisiae sgs1 mgt1 strain, at 50.0 µM, active compounds read high
Method in brief: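 Percent growth inhibition was derived by comparing compound-exposed mutant yeast with vehicle-exposed cultures. The strain carries alterations in DNA damage repair.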

[4] = NCI Yeast Anticancer Drug Screen. Data for the cln2 rad14 strain (AID 165);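 further: 0% = growth equal to vehicle treated cultures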; details: S. cerevisiae cln2 rad14 strain, at 50.0 µM, active compounds read high
Method in brief: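 Strain: cln2 rad14 yeast, altered in cell cycle control and DNA damage repair. Read-out: growth inhibition vs vehicle.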

[5] = NCI Yeast Anticancer Drug Screen. Data for the bub3 strain (AID 167); details: S. cerevisiae bub3 mutant strain, at 50.0 µM, active compounds read high
Method in brief: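 Whole-cell yeast assay. The mutant strain was incubated with compounds, and growth inhibition was determined by comparison with vehicle-treated cells.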

[6] = NCI Yeast Anticancer Drug Screen. Data for the mlh1 rad18 strain (AID 175); details: S. cerevisiae mlh1 rad18 strain growth inhibition; at 50.0 µM; active compounds read high
Method in brief: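 A repair-deficient yeast strain is exposed to test compound, and growth is scored relative to vehicle-treated controls.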

Measured: growth inhibition

O=C(/C(=N/N(C(=O)c1ccccc1)c1ccccc1)c1ccccc1)c1ccccc1
inactive: [1] 29.4% and 22.2% | [2] 5.2% and -1.9% | [3] 19% and 16.8% | [4] -12.4% and 16.6% | [5] -3.85% and -6.05% | [6] 8.65% and 26.4%

Cc1ccc(S(=O)(=O)NN)cc1
inactive: [1] -8.7% and 9.3% | [2] 2.3% and -9.9% | [3] -3.6% and 5.7% | [4] 2.5% and 6.7% | [5] -30.2% and 16.4% | [6] -20% and 5.9%

O=C(O)c1cc([N+](=O)[O-])ccc1Nc1ccccc1
inactive: [1] 10.8% and -9.95% | [2] 0.2% and -12.4% | [3] -7.05% and -3.35% | [4] 31.6% and -28.6% | [5] 18.6% and -3.55% | [6] 18.1% and -6.2%

COC(=O)C1(C)CCCC2(C)c3cc(OC)ccc3C=CC12 (configuration not stated)
inactive: [1] 14.5% and 6.75% | [2] -1.8% and 8.1% | [3] -0.6% and 2.55% | [4] -0.6% and 4.75% | [5] 2.5% and 21.5% | [6] 4.45% and 1.2%

COC(=O)C(CC(C)C)NC(=O)CN1C(=O)c2ccccc2C1=O (configuration not stated)
inactive: [1] -12.9% and 9.2% | [2] -5.95% and 10.9% | [3] 6.75% and 4.6% | [4] 5.05% and 6.3% | [5] -10% and 7.3% | [6] -2.4% and 1.45%

CC(C)c1ccc(C(=O)O)cc1
inactive: [1] 11.3% and 24% | [2] -9.2% and 12.3% | [3] 9.55% and 13.2% | [4] -8.2% and 5.9% | [5] -9% and 5.1% | [6] 20.1% and 22.2%

O=C(O)CC(c1ccccc1)c1ccccc1
inactive: [1] -47.2% and 9.6% | [2] -39% and -5.4% | [3] -2.95% and 2.15% | [4] 3.35% and -3.55% | [5] -30.6% and -21.7% | [6] -28.1% and -0.95%

NC(=S)N/N=C/c1ccc([N+](=O)[O-])cc1
inactive: [1] 40.4% and 11.5% | [2] 29.7% and 13.2% | [3] 29.2% and 4.5% | [4] 24.1% and 20.6% | [5] 5.7% and 3.7% | [6] 30.9% and 5.95%

CC(=O)OCC1OC(CCC#N)C(OC(C)=O)C(OC(C)=O)C1OC(C)=O (configuration not stated)
inactive: [1] 10.7% and 1.7% | [2] 15.5% and 14.2% | [3] 17.4% and 2.35% | [4] -12% and -1.35% | [5] 9.3% and -4.05% | [6] 13.6% and 11.3%

O=C1OC(=O)C2C3CCCCC3=C3CCCCC3C12 (configuration not stated)
inactive: [1] 2.7% and 11.1% | [2] 41.5% and -8.4% | [3] -3.25% and 4.25% | [4] 8.6% and -9.1% | [5] 22.2% and 3.9% | [6] -5.3% and 13.6%

Nc1ccc(C(F)(F)F)cc1[N+](=O)[O-]
inactive: [1] -33.3% and 12.1% | [2] -19.9% and 5.6% | [3] -49.6% and 12.5% | [4] -43.6% and 10.2% | [5] -35.1% and 3.5% | [6] -22.5% and 9.15%

COc1cc([N+](=O)[O-])c(S(=O)(=O)O)cc1N
inactive: [1] -7.95% and 30.1% | [2] 22.8% and 6.65% | [3] -11.8% and -0.8% | [4] -23.7% and 16.8% | [5] 7.2% and 16.3% | [6] -0.75% and 38.9%

CC(OC(=O)c1ccccc1)C(OC(=O)c1ccccc1)C(OC(=O)c1ccccc1)c1cnn(-c2ccccc2)n1 (configuration not stated)
inactive: [1] 14.8% and 35.7% | [2] -2.35% and -1.9% | [3] 24.8% and 3.35% | [4] 19.1% and -9.45% | [5] 10.1% and 16.1% | [6] 6.7% and 32%

COc1ccc(C(O)c2nccn2C)c(OC)c1 (configuration not stated)
inactive: [1] -17.6% and -23.8% | [2] -3.55% and -10.8% | [3] -0.3% and -6.2% | [4] 14.7% and 10.1% | [5] 20.1% and 21% | [6] 5.35% and -6.35%

CC(=O)OCC(OC(C)=O)C(OC(C)=O)C(OC(C)=O)C(C=NN(C(C)=O)S(=O)(=O)c1ccc(/C=C2\NC(=O)NC2=O)cc1)OC(C)=O (configuration not stated)
inactive: [1] 2.7% and 15.3% | [2] 13.4% and 0.65% | [3] 26.6% and 11.7% | [4] 24.1% and 30.6% | [5] -5.25% and 7.15% | [6] 25.8% and 18.2%

CSCCC(NC(=O)COc1ccc(Cl)cc1Cl)C(=O)O (configuration not stated)
inactive: [1] -21.3% and 16.8% | [2] -35.6% and 60% | [3] -44.5% and 34.2% | [4] 6.2% and 7.2% | [5] -23.4% and 30.6% | [6] -33.3% and 52.7%

O=S(=O)(O)c1cc(N=Nc2cc(S(=O)(=O)O)c3cccnc3c2O)ccc1/C=C/c1ccc(N=Nc2cc(S(=O)(=O)O)c3cccnc3c2O)cc1S(=O)(=O)O
inactive: [1] -16.7% and 18.6% | [2] -17.4% and 7.65% | [3] -26.5% and 7.4% | [4] -24.4% and -55.5% | [5] -18.6% and -62.5% | [6] -111% and -27.9%

Nc1c2c(nc3ccccc13)CCCC2 (tested in a mixture with another compound)
inactive: [1] -7.95% and -12.2% | [2] -20.4% and -22.8% | [3] -14.9% and -14% | [4] 9.6% and 9.4% | [5] -21.2% and -18.6% | [6] -11.7% and -0.1%

NC(C(=O)O)C(CC(=O)O)C(=O)O (configuration not stated)
inactive: [1] 1.8% and 9.2% | [2] -2.1% and 11.2% | [3] -1.95% and -2.75% | [4] -57% and -40% | [5] -10.9% and -0.05% | [6] 16.4% and 9.75%

NCCCNCCSSC/C=C\CSSCCNCCCN
inactive: [1] 1.9% and -5.5% | [2] -15.6% and -4.85% | [3] 1.8% and -15.3% | [4] 1.15% and -16.8% | [5] 7.85% and -2.3% | [6] 11.3% and 1.45%

O=P(O)(O)Oc1ccccc1
inactive: [1] -10.4% and -8.3% | [2] -6.25% and 6.05% | [3] -16.7% and 6.55% | [4] -9.8% and -9.95% | [5] -0.05% and -3.3% | [6] -12.1% and 9.2%

CC12CCC(C(=O)OC1=O)C2(C)C (configuration not stated)
inactive: [1] 3.8% and -0.45% | [2] -8.2% and 4.05% | [3] -46.8% and -13.5% | [4] 28.1% and -51% | [5] -29.8% and 0.35% | [6] -55% and -0.75%
